Potency and affinity values are given separately. Active and inactive are the calls of the source. How the calls were made is not given here.
Further: 0% is about no effect.

For this assay the following is noted: Ebola virus entry assay, green fluorescence channel.
In the case of `CN1N=C(C(N)=O)CCC1=O`, the efficacy was -14% (inactive). Under `COc1ccc2c(c1)CCCC2=O` stands 8.41% (inactive).

In the case of `CCc1cc2c(s1)-n1c(C)nnc1CN=C2c1ccccc1Cl`, the efficacy was 22% (inactive). With `CC(CN(C)C)C(C)(O)Cc1ccc(Cl)cc1` (configuration not stated), the efficacy is 33.9% (inactive). `O=C(O)c1cc(O)c(O)c(O)c1`: the efficacy is 15.2% (inactive). In the case of `CC(C)=CCC[C@@](C)(O)[C@H]1CC=C(C)CC1` it was -15.6% (inactive); in that of `NC(=O)c1ncn([C@@H]2O[C@H](CO)[C@@H](O)[C@H]2O)c1O`, -21.3% (inactive).

`CC(C)CCCC(C)NCCC(C)C` (configuration not stated): the efficacy is -17.9% (inactive). Under `Cc1nc2ccc(CN(C)c3ccc(C(=O)N[C@@H](CCC(=O)O)C(=O)O)s3)cc2c(=O)[nH]1` stands 17.4% (inactive); under `Cc1c(NC(C)C)c(=O)n(-c2ccccc2)n1C`, -14.1% (inactive). In the case of `CS(=O)(=O)c1ccc([C@@H](O)[C@@H](CF)NC(=O)C(Cl)Cl)cc1` it was -18.1% (inactive). In the case of `C[C@@H](O)[C@H]1C(=O)N2C(C(=O)O)=C(SCCN=CN)C[C@H]12` it was 21.9% (inactive). In the case of `COc1ccccc1OCC(O)CO` (configuration not stated), the efficacy is 12% (inactive). In the case of `CNC(=O)c1ccccc1Sc1ccc2c(/C=C/c3ccccn3)n[nH]c2c1` it was 28.2% (inactive); in that of `CC1(C)O[C@@H]2C[C@H]3[C@@H]4CCC5=CC(=O)C=C[C@]5(C)[C@@H]4[C@@H](O)C[C@]3(C)[C@]2(C(=O)CO)O1`, 50.6% (inactive). In the case of `COc1ccc(O)cc1` it was 18.3% (inactive); in that of `Cc1ccc(Nc2nccc(N(C)c3ccc4c(C)n(C)nc4c3)n2)cc1S(N)(=O)=O`, 37.4% (inactive). Under `CC(=O)OCC1=C(C(=O)O)N2C(=O)[C@@H](N)[C@H]2SC1` stands 11.9% (inactive); under `CCN1CCC[C@H]1CNC(=O)c1c(OC)ccc(Br)c1OC`, -13.7% (inactive).

As to `CC(=O)OCC(=O)[C@@]1(O)CC[C@H]2[C@@H]3CCC4=CC(=O)C=C[C@]4(C)[C@@]3(F)[C@@H](O)C[C@@]21C`, the efficacy was 26.4% (inactive).

With `CC(C)(Oc1ccc(Cl)cc1)C(=O)OCCCOC(=O)C(C)(C)Oc1ccc(Cl)cc1`, the efficacy was -14% (inactive). For the compound `Cn1c(=O)c2[nH]c(Br)nc2n(C)c1=O`, the efficacy is -24.3% (inactive).

These data come from PubChem BioAssay (NCATS).
